High-throughput results as filed in PubChem.
PfHsp90 yeast 2 = reduces growth (ATP signal) of yeast expressing P. falciparum Hsp90; 310,000 compounds, 0.32% hits; inhibition, % at 9.4 µM; S. cerevisiae expressing PfHsp90, BacTiter-Glo ATP, 48 h; yeast lacking PDR1 and PDR3 efflux regulators; AID 504621;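 active means every replicate shows inhibition above about 80%, whatever the replicate mean, limit read from the data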
V-ATPase pH = regulators of yeast V-ATPase proton transport; S. cerevisiae, pHLuorin cytosolic pH fluorescence; 350,000 compounds, 0.37% hits; response, % at 10 µM; in the data active means response mostly above about 7.3%, no sharp cut-off; inactive means mostly below about 5.4%; further: actives read high
tim23-1 inh = growth inhibitors of tim23-1 mutant yeast. S. cerevisiae tim23-1 growth, BacTiter-Glo luminescence, 24 h. inhibition, % at 20 µM. 330,000 compounds, 1.3% hits. AID 463212;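 active means growth inhibition of the mutant yeast at or above 50%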;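 further: temperature-sensitive mutant grown at 25 °C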
tim10-1 inh = tim10-1 yeast growth inhibition | S. cerevisiae tim10-1 ts strain growth, BacTiter-Glo, 24 h | inhibition, % at 20 µM | 330,000 compounds, 2.2% hits | AID 463190;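 active means inhibition of at least 40%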;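 further: mutant grown at 25 °C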
TIM10 inh = inhibits growth of TIM10 yeast strain | S. cerevisiae TIM10 strain growth, BacTiter-Glo luminescence, 24 h | inhibition, % at 10 µM | 330,000 compounds, 1.4% hits | AID 463195;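 active means inhibition of 40% or more at the single tested concentration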;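 further: wild-type TIM10 isogenic control strain grown at permissive 25 °C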
tim10 confirm = confirmation of TIM10 yeast growth inhibitors. shares compounds with TIM10 inh. S. cerevisiae tim10 strain growth, BacTiter-Glo luminescence, 24 h. inhibition, % at 10 µM. 4,600 compounds, 63% hits. AID 463215;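 active means inhibition of yeast growth at or above a set limit in either of two replicates at 10 µM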; further: this counterscreen used the strain with wild-type TIM10
Each line names hits and unclear results; the compound was inactive in the other large screens (follow-up assays come after a bar, where shown). Compounds with a hit are over-represented: about 3.7% of the library has one in this group of screens.

CCOc1ccc(C(=O)Nc2ccc3c(c2)OCCO3)cc1	none
O=C(Nc1cccc(-c2csc(-c3ccccc3)n2)c1)c1cccs1	TIM10 inh 41 | tim10 confirm 32
CCc1cc2c(=O)c(-c3nc4ccccc4[nH]3)coc2cc1OC(=O)N1CCOCC1	TIM10 inh 57.2 | tim10 confirm 62.4
CC(C)(C)c1ccc(C(=O)NC(=S)NCc2cccnc2)cc1	TIM10 inh 40.8 | tim10 confirm 30.4
CCNC(=O)N(CCOC)CC1CCCN(C2Cc3ccccc3C2)C1 (stereo not given)	TIM10 inh 51.0 | tim10 confirm inactive
CCCNC(=O)c1ccccc1SCc1c(C)noc1C	none
CC(C)(C)c1cc(O)c(C(C)(C)C)cc1O	TIM10 inh 46.9 (no result: PfHsp90 yeast 2, V-ATPase pH) | tim10 confirm 42.0
Cn1c(=O)c2c(nc(SCc3ccccc3)n2Cc2ccc(Cl)cc2)n(C)c1=O	TIM10 inh 43.0 | tim10 confirm inactive
COc1ccc(C(=O)O/N=C(\N)c2ccncc2)cc1OC	none
CCc1nc2c(C#N)c(-c3ccc(Cl)cc3)ccn2n1	none
COc1cccc(CN2C(=O)C(C)N(C(=O)c3ccccc3)c3ccccc32)c1 (stereo not given)	none
COc1ccc(NC(=O)c2ccc(OC)c(S(=O)(=O)N3CCCCC3C)c2)cn1 (stereo not given)	none
CNc1ccc(/C=C/C(=O)c2cccc3ccccc23)cc1[N+](=O)[O-]	TIM10 inh 44.6 | tim10 confirm inactive
Cc1nc(-c2ccc(S(=O)(=O)Nc3ccc(S(N)(=O)=O)cc3)cc2)co1	none
COc1ccc(-c2c(C)nn3c(N4CCOCC4)cc(C)nc23)cc1OC	none (no result: tim23-1 inh, tim10-1 inh, TIM10 inh)
CC(CNc1nc2ccc(Cl)cc2n2cnnc12)c1ccccc1 (stereo not given)	none
CC(C)(O)C#Cc1ccc(C(=O)N2CCN(c3ccccc3)CC2)cc1	none
Cc1ccc2c(c1)c1nc3ccccc3nc1n2CCN1CCOCC1	TIM10 inh 48 | tim10 confirm inactive
O=C(c1ccccc1)N1N=C(C(F)(F)F)CC1(O)c1ccc(F)cc1 (stereo not given)	TIM10 inh 67 | tim10 confirm inactive
O=C(CCS(=O)(=O)c1ccccc1)N(CCCN1CCOCC1)c1nc2c(F)cccc2s1	TIM10 inh 66 | tim10 confirm 70
Cc1nc2ccccc2c(=O)n1NC(=O)c1ccco1	none
CCOC(=O)C1=C(C)NC(=S)NC1c1ccc(-c2ccc(Cl)cc2)o1 (stereo not given)	TIM10 inh 44.4 | tim10 confirm 33.2
O=C(COC(=O)c1ccc(O)cc1)Nc1cccc(S(=O)(=O)NC2=NCCC2)c1	none
CCOC(=O)CC1=NN(c2ccccc2)C(=O)/C1=C\c1ccc(OC)cc1OC	TIM10 inh 48 | tim10 confirm inactive
CCCCN(CC)CCCNC(=O)c1cc2cc3ccc(C)cc3nc2o1	none
CC(C)COC(=O)N(C)C[C@H]1OCc2cnnn2CCCC(=O)N([C@@H](C)CO)C[C@H]1C	none (no result: PfHsp90 yeast 2, tim23-1 inh, tim10-1 inh, TIM10 inh)
O=C(Nc1cccc(F)c1)c1ccc2c(c1)OCO2	TIM10 inh 49.6 | tim10 confirm inactive
COc1ccc(OC)c(/C=C/C(=O)c2ccc(Cl)cc2)c1	TIM10 inh 45 | tim10 confirm 32
Cc1[nH]n(-c2ccc([N+](=O)[O-])cc2)c(=O)c1C=NCCc1c(C)[nH]c2ccccc12	TIM10 inh 45 | tim10 confirm inactive
C[C@H]1CCC(=O)N([C@H](COc2ccccc2)Cc2ccccc2)CC1	none
COc1ccc(-c2cc(C(=O)Nc3cc(Br)ccc3O)no2)cc1	none
O=C(N/N=C/c1ccncc1)c1cc2ccccc2o1	TIM10 inh 43 (no result: V-ATPase pH) | tim10 confirm 36
COc1cc(OC)cc(-c2c(-c3cccs3)c3cc(-c4ccc(C(N)=O)cc4)ccc3n2C)c1	none
C=CC[N@@+]12CC[C@]34c5ccccc5N5/C=C6\C7N(/C=C(\C53)[C@@H](C[C@@H]41)/C(=C/CO)C2)c1ccccc1[C@@]71CC[N@@+]2(CC=C)C/C(=C\CO)[C@@H]6C[C@@H]12 (stereo not given in full)	none
Cc1ccc(CSc2nnc(-c3ccncc3)n2N)cc1	TIM10 inh 42 (no result: PfHsp90 yeast 2) | tim10 confirm inactive
Oc1c(Cl)cc(Cl)cc1/C=N/c1nc(-c2ccc(Cl)cc2)cs1	none
CC(=O)c1sc(N/N=C\c2cccc(Br)c2)nc1C	TIM10 inh 40.9 | tim10 confirm inactive
CCN(CC1COc2ccccc2O1)C(=S)NC1CC2CCC1C2 (stereo not given)	none
Cc1cc2nc(/C=C/c3cccnc3)[nH]c2cc1C	TIM10 inh 51 | tim10 confirm 69
COc1ccc(CNC(=O)CSc2nc3ccc(C)cc3[nH]2)cc1OC	none
O=C(Nc1ccc2oc(-c3ccncc3)nc2c1)c1ccccc1	TIM10 inh 45 | tim10 confirm inactive
COc1ccc(C(=O)Nc2ccc(OCC(F)(F)C(F)F)c(C(F)(F)F)c2)cc1OC	TIM10 inh 45 | tim10 confirm inactive
CCC1([N+](=O)[O-])COC(c2ccc(Cl)cc2)OC1 (stereo not given)	none (no result: tim23-1 inh, tim10-1 inh, TIM10 inh)
Cc1ccccc1C(=O)Nc1ccnn1C1CCN(C2CCSCC2)CC1	none
Nc1c(C(=O)Nc2ccc(F)cc2)sc2nc(-c3ccco3)ccc12	TIM10 inh 48.6 | tim10 confirm 48.3
CCOC(=O)N1CCN(S(=O)(=O)c2ccc(C(=O)N(CCN(C)C)c3nc4ccc(CC)cc4s3)cc2)CC1	none
Cc1ccccc1-c1cn(-c2ccccc2)c(=S)[nH]1	TIM10 inh 40.6 | tim10 confirm 50.5
S=c1nc(-c2sccc2OCc2ccc(Cl)cc2Cl)[nH][nH]1	TIM10 inh 41 | tim10 confirm 29
O=C(CN1CCN(S(=O)(=O)c2ccccc2)CC1)Nc1cccc(C(F)(F)F)c1	TIM10 inh 41 | tim10 confirm inactive
CCNC(=O)C1CC(=O)N(CC)C(=Nc2cc(Cl)c(O)c(Cl)c2)S1 (stereo not given)	none
CC1(C)CC2CC(C)(CN2S(=O)(=O)c2ccc(N)cc2)C1 (stereo not given)	TIM10 inh 54 | tim10 confirm inactive
O=S(=O)(NCc1ccc2c(c1)OCO2)c1ccc2c(c1)oc1ccccc12	TIM10 inh 46.1 | tim10 confirm 28.2
CSc1ccccc1C(=O)NCCS(=O)(=O)N1CCN(c2ccc(F)cc2)CC1	none
Cc1ccc(S(=O)(=O)Nc2ccc(-c3nc4ccc(C)cc4s3)cc2)cc1	none
Cc1cc(Cl)ccc1OCC(=O)NC(=S)Nc1ccc(Cl)cn1	none
CC(=O)Nc1ccc(C(=O)N/N=C/c2cc(Br)cc(Br)c2O)cc1	TIM10 inh 52 | tim10 confirm 31
O=C(NNC(=S)Nc1ccc(OC(F)F)cc1)c1cc2c(s1)CCCC2	none
CC(C)(C)c1ccc(OCC(=O)NNC(=S)NC(=O)c2ccccc2[N+](=O)[O-])c(Br)c1	TIM10 inh 48.7 | tim10 confirm 43.8
O=C(O)c1nnn(-c2cc(C(F)(F)F)cc(C(F)(F)F)c2)c1-c1ccccc1	TIM10 inh 41.4 | tim10 confirm inactive
CSc1ncccc1C(=O)NNc1cc(Cl)ccc1Cl	none
COc1ccc(-c2nn3c(-c4ccco4)nnc3s2)cc1OC	TIM10 inh 45 | tim10 confirm inactive
